Values joined by “and” are separate entries in the source; they are usually repeats but may differ in a detail not shown here. Equal values may be shown once.
What follows are compounds tested on FLX1 + dox-induced PRKAR1A G325D (assay: difference in log2 fold change of viability vs plate median (dox-induced PRKAR1A G325D minus uninduced); higher = compound less effective when PKA is inhibited). Settings: concentration: not stated (2 or 5 uM); 5 days.
Protocol: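 For each plate a log2 fold change vs the plate median was derived, and the values without dox were subtracted from those with dox, averaged over three biological replicates.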

| SMILES | difference in log2 fold change of viability |
| --- | --- |
| O=c1ncn2nc(Sc3ccc(F)cc3F)ccc2c1-c1c(Cl)cccc1Cl | 2.06 |
| COc1cc2c(Oc3ccc(NC(=O)C4(C(=O)Nc5ccc(F)cc5)CC4)cc3F)ccnc2cc1OCCCN1CCOCC1 | -0.0914 |
| CS(=O)(=O)CCNCc1ccc(-c2ccc3ncnc(Nc4ccc(OCc5cccc(F)c5)c(Cl)c4)c3c2)o1 | 0.519 |
| C=CC(=O)Nc1cccc(Oc2nc(Nc3ccc(N4CCN(C)CC4)cc3OC)ncc2Cl)c1 | -1.14 |
| NC(=O)Nc1sc(-c2ccc(F)cc2)cc1C(N)=O | -0.89 |
| CN1CCCN(C(=O)c2cccc(-c3ccc(/C=C4/C(=O)Nc5ccc(Cl)cc54)o3)c2)CC1 | -0.148 |
| CN(c1ncccc1CNc1nc(Nc2ccc3c(c2)CC(=O)N3)ncc1C(F)(F)F)S(C)(=O)=O | 0.235 and 0.428 |
| NC1(c2ccc(-c3nc4ccn5c(=O)[nH]nc5c4cc3-c3ccccc3)cc2)CCC1 | 0.0391 |
| Cc1cc(CS(=O)(=O)c2ccccc2)cc(OCc2ccc(CN3CCC[C@@H]3CO)cc2)c1 | 0.461 |
| CNC(=O)c1cccc(-c2ccc3c(N4CCOC[C@@H]4C)nc(N4CCOC[C@@H]4C)nc3n2)c1 [Vistusertib (AZD2014)] | 0.675 |
| CCc1nc(-c2cccc(C)c2)c(-c2ccnc(NC(=O)c3ccccc3)c2)s1 | 0.387 |
| C#Cc1cccc(Nc2ncnc3cc(OCCOC)c(OCCO)cc23)c1 | -0.763 |
| O=C(Nc1cccc(Nc2ncc(Br)c(NCCc3cnc[nH]3)n2)c1)N1CCCC1 | 0.799 |
| COc1cc2ncnc(Oc3ccc(CC(=O)Nc4cnn(C(C)C)c4)cc3)c2cc1OC | -0.126 |
| COc1ccc(-c2ccc3c(N4CCOCC4)nc(N4C[C@@H](C)O[C@@H](C)C4)nc3n2)cc1CO | 0.463 |
| O=C(Nc1cc(C(F)(F)F)cc(C(F)(F)F)c1)c1cc(Cl)ccc1O | -0.138 |
| COCCOc1ccc2c(c1)ncn2-c1ccc2cccc(N3CCC(N)CC3)c2n1 | -0.262 |
| COc1ccc(-c2ccc3ncc4c(c3c2)n(-c2ccc(N3CCNCC3)c(C(F)(F)F)c2)c(=O)n4C)cn1 | 0.174 |
| COc1cc(Nc2ncc3c(n2)-c2ccc(Cl)cc2C(c2c(F)cccc2OC)=NC3)ccc1C(=O)O [Alisertib (MLN8237)] | -0.903 |
| COc1cc2ncnc(Nc3ccc(Cl)cc3F)c2cc1OC | -0.233 |

| SMILES | difference in log2 fold change of viability |
| --- | --- |
| COc1cc2ncnc(Nc3ccc(O)c(Br)c3)c2cc1OC | -0.279 |
| O=S(=O)(NCCNC/C=C/c1ccc(Br)cc1)c1cccc2cnccc12 | -0.243 |
| CNCc1ccc(-c2cc(-c3nc(-c4ccc(S(=O)(=O)C(C)C)cc4)cnc3N)on2)cc1 | -0.00074 |
| Oc1cc(O)cc(/C=C/c2ccc(O)c(O)c2)c1 [Piceatannol] | -0.236 |
| Cc1cc(N2CCOCC2)cc2[nH]c(-c3c(NC[C@@H](O)c4cccc(Cl)c4)cc[nH]c3=O)nc12 | -1.17 |
| Cc1cc(C(=O)NOCCO)c(Nc2ccc(I)cc2F)n(C)c1=O | -0.818 |
| CCOc1cc(N2CCC(O)CC2)ccc1Nc1ncc2c(n1)N(C)c1ccccc1C(=O)N2C | 0.697 |
| Cc1cnc(-c2cnc(NCCNc3ccc(C#N)cn3)nc2-c2ccc(Cl)cc2Cl)[nH]1 | -0.0854 and -0.119 |
| CC(C)(C)c1cnc(CSc2cnc(NC(=O)C3CCNCC3)s2)o1 | 0.0393 |
| Cn1c(=O)c(F)c(Nc2ccc(I)cc2F)c2c(=O)n(C[C@@H](O)CO)cnc21 | -1.3 |
| CN(C)Cc1cccc(N=C(c2ccccc2)c2c(O)[nH]c3cc(C(=O)N(C)C)ccc23)c1 | 0.0526 |
| O=C1NC(=O)/C(=C/c2ccc(-c3ccc(F)cc3O)o2)S1 | -0.649 |
| CS(=O)(=O)N1CCc2c(-c3cnc(N)nc3)nc(N3CCOCC3)nc21 | 0.207 |
| Cc1cc(Nc2cc(CN3CCOCC3)c3nc(C)c(Cc4ccc(Cl)cc4F)n3n2)n[nH]1 | -1.14 |
| O=c1ccc2ccc(O)c(O)c2o1 [Daphnetin] | -0.062 |
| Cc1cc(C(C)Nc2ccccc2)c2nc(N3CCOCC3)cc(=O)n2c1 (centres undefined) | 0.222 |
| CN1CC[C@H](c2c(O)cc(O)c3c(=O)cc(-c4ccccc4Cl)oc23)[C@H](O)C1 [Flavopiridol (Alvocidib)] | 0.251 |
| CC1(COc2ccc3c(c2)ncn3-c2ccc3cccc(N4CCC(N)CC4)c3n2)COC1 | -0.0241 |
| CCc1ccc(/C=C2/SC(=S)NC2=O)cc1 | 0.116 |

From the supplement of paper PMC9925115
